Experimental findings from PubChem BioAssay are described below.

Activity calls are given as the source filed them.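 Rule for the calls, unless noted: active = compound raises GLP1 secretion from the human gut endocrine cells, with no numeric limit stated; inactive = the rest.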

The first experiment can be described thus: inhibition of endothelial tube formation, primary screen, imaging, VEGF stimulated, CD31 staining, tube area, NPC library (AID 1117340;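 active = compound that reduces growth-factor-driven endothelial tube area in a mixed cell culture, no cutoff stated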). Particulars: VEGF-stimulated ADSC/ECFC co-culture, at 10 µM, active compounds read high.
`CN(CCCN1c2ccccc2CCc2ccccc21)CC(=O)c1ccc(Cl)cc1`: the tube area decrease was 29.2% (inactive). Still for that read-out and setting: the same measure for `CNCCCCOc1ccccc1Cc1ccccc1`: 41% (active). On to `CCC1=C(C)CN(C(=O)NCCc2ccc(S(=O)(=O)NC(=O)NC3CCC(C)CC3)cc2)C1=O` (stereo not drawn), for which the tube area decrease was -7.2% (inactive).

Regarding `Cc1cnc(NC(=O)C2=C(O)c3ccccc3S(=O)(=O)N2C)s1`, the tube area decrease was -8.1% (inactive). `CCOC(=O)OC(C)OC1=C(C(=O)Nc2ccccn2)N(C)S(=O)(=O)c2ccccc21` (stereo not drawn): the tube area decrease was -1.1% (inactive). For `CCOC(=O)c1ncn2c1CN(C)C(=O)c1cc(F)ccc1-2`, the tube area decrease is -3.4% (inactive).

In the case of `CC(=O)OCC(=O)NCCCOc1cccc(CN2CCCCC2)c1`, the tube area decrease was 10.4% (inactive). With `CC(C)NCC(O)COc1ccc(CCOCC2CC2)cc1` (stereo not drawn), the tube area decrease was 26% (inactive). `CN1[C@@H]2CC[C@H]1CC(OC(=O)c1c[nH]c3ccccc13)C2` (stereo partly drawn): the tube area decrease is 16.9% (inactive).

`Nc1nc2c(ncn2CCC(CO)CO)c(=O)[nH]1`: the tube area decrease was 11.3% (inactive). The same measure, in the same setting: the same measure for `C/C=C1\[C@H]2C=C(C)C[C@]1(N)c1ccc(=O)[nH]c1C2`: 0.1% (inactive); for `CNNCc1ccc(C(=O)NC(C)C)cc1`: 0.7% (inactive).

As to `CC(C)(O)c1ccccc1CC[C@@H](SCC1(CC(=O)O)CC1)c1cccc(/C=C/c2ccc3ccc(Cl)cc3n2)c1`, the tube area decrease was -7.2% (inactive). Consider `CC[N+](C)(CC)CCOC(=O)C(O)(c1ccccc1)C1CCCCC1` (stereo not drawn), for which the tube area decrease was -4.7% (inactive). As for `CC1(C)O[C@@H]2C[C@H]3[C@@H]4C[C@H](F)C5=CC(=O)C=C[C@]5(C)[C@@]4(F)[C@@H](O)C[C@]3(C)[C@]2(C(=O)CO)O1`, the tube area decrease is 14.7% (inactive). With `CNCC(O)c1ccc(O)c(O)c1` (stereo not drawn), the tube area decrease is -33.6% (inactive). The same measure, in the same setting: the same measure for `CC(C)(C)NC(=O)[C@@H]1CN(Cc2cccnc2)CCN1C[C@@H](O)C[C@@H](Cc1ccccc1)C(=O)N[C@H]1c2ccccc2C[C@H]1O`: 7.2% (inactive). Regarding `Oc1cccc2[nH]ccc12`, the tube area decrease is -3.7% (inactive). Regarding `COc1cc2c(cc1OC)C(=O)C(CC1CCN(Cc3ccccc3)CC1)C2` (stereo not drawn), the tube area decrease is 17.7% (inactive). Regarding `CCN(CC)CCNC(=O)c1cc(Cl)c(N)cc1OC`, the tube area decrease is 12.6% (inactive).

A short description of a further experiment: GLP1 release stimulators, primary, NCI-H716, NPC library (AID 1117341). Note: reference of the scale not given here. As to conditions: NCI-H716 cells, at 10 µM, active compounds read high.
With `Cc1cccc(C)c1OCC(C)N` (stereo not drawn), the GLP1 secretion stimulation was -4.1% (inactive). For `COc1ccc(C2CNC(=O)C2)cc1OC1CCCC1` (stereo not drawn), the GLP1 secretion stimulation is 4.4% (inactive). In the case of `CNS(=O)(=O)Cc1ccc2[nH]cc(CCN(C)C)c2c1`, the GLP1 secretion stimulation was 1.4% (inactive). `Nc1nc(F)nc2c1ncn2[C@@H]1O[C@H](CO)[C@@H](O)[C@@H]1O`: the GLP1 secretion stimulation is -2% (inactive). On to `CCCCN(CCCC)CCC(O)c1cc2c(Cl)cc(Cl)cc2c2cc(C(F)(F)F)ccc12` (stereo not drawn), for which the GLP1 secretion stimulation is -0.7% (inactive).

`CCN1CC(CCN2CCOCC2)C(c2ccccc2)(c2ccccc2)C1=O` (stereo not drawn): the GLP1 secretion stimulation was 3.1% (inactive).

On to `OCc1cccnc1`, for which the GLP1 secretion stimulation is 1.4% (inactive). The same measure, in the same setting: the same measure for `Cc1ccsc1C(=CCCN1CCC[C@@H](C(=O)O)C1)c1sccc1C`: 2.2% (inactive); for `NS(=O)(=O)Cc1noc2ccccc12`: 2.1% (inactive); for `CCN(CC)CC1CCCCN1CC(=O)N1c2ccccc2C(=O)Nc2cccnc21` (stereo not drawn): 7.7% (inactive). On the same count and under the same terms, the figure for `CN(C)CCCSc1ccccc1NC(=O)/C=C/c1ccccc1` is 3.9% (inactive). Consider `CCc1oc2ccccc2c1C(=O)c1cc(Br)c(O)c(Br)c1`, for which the GLP1 secretion stimulation is 21.4% (active). Same read-out and setting: the figure for `Cc1c[nH]c2ccccc12` is -1.7% (inactive); for `O=NN(CCCl)C(=O)NC1CCCCC1` it is -0.1% (inactive).

Regarding `CCCN1CCCC[C@H]1C(=O)Nc1c(C)cccc1C`, the GLP1 secretion stimulation was 3.3% (inactive). Consider `CCCc1c(OCCCCc2nn[nH]n2)ccc(C(C)=O)c1O`, for which the GLP1 secretion stimulation was 6.3% (inactive).

Regarding `CCOC(=O)[C@H](CCc1ccccc1)N[C@@H](C)C(=O)N1[C@H](C(=O)O)C[C@@H]2CCC[C@@H]21`, the GLP1 secretion stimulation is 2.1% (inactive). For the molecule `CN1CCN(c2c(F)cc3c(=O)c(C(=O)O)cn4c3c2SCC4)CC1`, the GLP1 secretion stimulation is 1.6% (inactive).

Take `CN(CCCN1c2ccccc2CCc2ccccc21)CC(=O)c1ccc(Cl)cc1`: the GLP1 secretion stimulation was 4.6% (inactive). `CNCCCCOc1ccccc1Cc1ccccc1`: the GLP1 secretion stimulation is 7.5% (inactive). On to `CCC1=C(C)CN(C(=O)NCCc2ccc(S(=O)(=O)NC(=O)NC3CCC(C)CC3)cc2)C1=O` (stereo not drawn), for which the GLP1 secretion stimulation was 2.3% (inactive). Take `Cc1cnc(NC(=O)C2=C(O)c3ccccc3S(=O)(=O)N2C)s1`: the GLP1 secretion stimulation is -2.4% (inactive). For `CCOC(=O)OC(C)OC1=C(C(=O)Nc2ccccn2)N(C)S(=O)(=O)c2ccccc21` (stereo not drawn), the GLP1 secretion stimulation is 1% (inactive). As to `CCOC(=O)c1ncn2c1CN(C)C(=O)c1cc(F)ccc1-2`, the GLP1 secretion stimulation was 0.1% (inactive).

Consider `CC(=O)OCC(=O)NCCCOc1cccc(CN2CCCCC2)c1`, for which the GLP1 secretion stimulation is -0.3% (inactive). For `CC(C)NCC(O)COc1ccc(CCOCC2CC2)cc1` (stereo not drawn), the GLP1 secretion stimulation is 1.9% (inactive). For the molecule `CN1[C@@H]2CC[C@H]1CC(OC(=O)c1c[nH]c3ccccc13)C2` (stereo partly drawn), the GLP1 secretion stimulation was -0.1% (inactive). Consider `Nc1nc2c(ncn2CCC(CO)CO)c(=O)[nH]1`, for which the GLP1 secretion stimulation was 1.1% (inactive).

Take `C/C=C1\[C@H]2C=C(C)C[C@]1(N)c1ccc(=O)[nH]c1C2`: the GLP1 secretion stimulation was 3.9% (inactive). With `CNNCc1ccc(C(=O)NC(C)C)cc1`, the GLP1 secretion stimulation was -0.6% (inactive). Consider `CC(C)(O)c1ccccc1CC[C@@H](SCC1(CC(=O)O)CC1)c1cccc(/C=C/c2ccc3ccc(Cl)cc3n2)c1`, for which the GLP1 secretion stimulation is 80.8% (active). `CC[N+](C)(CC)CCOC(=O)C(O)(c1ccccc1)C1CCCCC1` (stereo not drawn): the GLP1 secretion stimulation was -3.3% (inactive). Consider `CC1(C)O[C@@H]2C[C@H]3[C@@H]4C[C@H](F)C5=CC(=O)C=C[C@]5(C)[C@@]4(F)[C@@H](O)C[C@]3(C)[C@]2(C(=O)CO)O1`, for which the GLP1 secretion stimulation was -0.6% (inactive). Still for that read-out and setting: the figure for `CNCC(O)c1ccc(O)c(O)c1` (stereo not drawn) is 2.7% (inactive); for `CC(C)(C)NC(=O)[C@@H]1CN(Cc2cccnc2)CCN1C[C@@H](O)C[C@@H](Cc1ccccc1)C(=O)N[C@H]1c2ccccc2C[C@H]1O` it is 4.1% (inactive); for `Oc1cccc2[nH]ccc12` it is -2.4% (inactive). For `COc1cc2c(cc1OC)C(=O)C(CC1CCN(Cc3ccccc3)CC1)C2` (stereo not drawn), the GLP1 secretion stimulation was 6.3% (inactive). Still for that read-out and setting: the same measure for `CCN(CC)CCNC(=O)c1cc(Cl)c(N)cc1OC`: 0.3% (inactive).
